Assay outcomes: PubChem BioAssay, National Center for Advancing Translational Sciences (NCATS)
HPGD block: qHTS Assay for Inhibitors of HPGD (15-Hydroxyprostaglandin Dehydrogenase); 15-hydroxyprostaglandin dehydrogenase [NAD(+)] (Homo sapiens), P15428; purified HPGD, NADH fluorescence kinetic, PGE2 substrate; Potency, µM, for the others: at the top dose activity change, negative = inhibition, actives largely listed as inhibitors; actives 4.3% (n = 150,000); note: potency is the fitted concentration of half-maximal effect
Target sequence (P15428 whole entry, looked up): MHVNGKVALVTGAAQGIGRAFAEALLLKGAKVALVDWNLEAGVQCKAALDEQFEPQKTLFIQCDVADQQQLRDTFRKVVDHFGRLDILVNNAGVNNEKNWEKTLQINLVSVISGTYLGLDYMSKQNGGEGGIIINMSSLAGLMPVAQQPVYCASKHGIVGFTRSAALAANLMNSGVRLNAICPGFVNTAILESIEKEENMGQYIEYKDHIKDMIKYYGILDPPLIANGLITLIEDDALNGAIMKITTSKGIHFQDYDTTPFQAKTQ
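20 nM HPGD preincubated 15 min at room temperature with compound in 50 mM Tris-HCl pH 8, 0.01% Tween 20. Started with 1 mM NAD+ and 30 uM prostaglandin E2; NADH fluorescence (360/450 nm) read 5 times over 30-s intervals, last minus first.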
PNC assembly inh: High Content Assay for Compounds that inhibit the Assembly of the Perinucleolar Compartment. PC3M PTB-GFP, PNC prevalence imaging, 16 h; active compounds read low. activity change (PNC), negative = inhibition, % at 10 µM. actives 3.1% (n = 140,000). AID 2417, 2010;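 active = readout at or below -70, meaning at least 70% loss of cells showing the perinucleolar compartment, a nuclear body marking cancer cells; inconclusive = readout between -30 and a set limit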;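 note: plate controls were DMSO wells for no effect and camptothecin positive control wells for full effect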
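Compounds are pinned in duplicate onto adhered PC3M cells stably expressing GFP-tagged PTB and incubated 16 h at 37 C. Cells are then fixed, nuclei stained with Hoechst, and PNC-positive cells counted.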
Lamin A splicing: qHTS Assay for Modulators of Lamin A Splicing; actives 0.01% (n = 200,000); Potency, µM (series often up to 46.1 µM), inactives show at the top dose ratio change, negative = inhibition, most hits filed as inhibitors; HeLa LMNA splicing GFP/RFP minigene ratio, 48 h; AID 1487, 2009; active = well fitted inhibition curve with a large enough effect in the signal ratio, with a control signal flat, not every such curve was filed as active; inconclusive = small, poorly fitted or top-dose-only effect, or effect the other way, or a change in a side signal; the % refers to the signal ratio; note: potency is the fitted concentration of half-maximal effect
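Read-out is the ratio of GFP to DsRed2 object intensity, acquired by 488 nm laser-scanning cytometry on HeLa lamin A-EGFP minigene reporter cells. Compound incubation 48 hrs at 37 °C in Opti-MEM with 2% FBS; DMSO 0.5% final.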
Luc counter: Counterscreen for Luciferase (Kinase-Glo TM) Inhibition; Luciferin 4-monooxygenase (Photuris pensylvanica), Q27757; Kinase-Glo luciferase, ATP luminescence, 8 min; Potency, µM (doses to about 38.3 µM), for inactives: top-dose activity change, negative = inhibition, most hits filed as inhibitors; AID 1379, 2008; actives 0.28% (n = 200,000); active = well fitted inhibition curve with a large enough effect; inconclusive = small, poorly fitted or top-dose-only effect; note: potency is the fitted concentration of half-maximal effect; nearly all actives have a fitted effect of over 60% in size
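Recombinant Kinase-Glo luciferase, 10 uM ATP (linear range), luciferin; imidazole pH 7.2 / KCl / MgCl2 / Tween / BSA buffer; 8 min RT; luminescence.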
ALDH1A1 inh: qHTS Assay for Inhibitors of Aldehyde Dehydrogenase 1 (ALDH1A1). Potency, µM (doses to about 75.3 µM), for inactives: at the highest dose activity, negative = inhibition, hits mostly inhibitors. Purified ALDH1A1, NADH fluorescence, propionaldehyde substrate. actives 7.3% (n = 220,000);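 note: potency is the fitted concentration of half-maximal effect; plate controls were no enzyme wells and a reference inhibitor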
Numbers without * were called inactive; ? = inconclusive; / = no result given; [ ] = dose if it differs, or a comment. Sampled rows, rich in hits. Any-hit rate of the full collection: about 10%. Unless noted, calls come from the whole dose curve; as a rule, active = well fitted inhibition curve with a large enough effect (not every such curve was filed as active); inconclusive = small, poorly fitted or top-dose-only effect, or another doubt; inactive = no such curve, though single readings can be large or run the other way. Unless noted, % is set by controls: 0 for no effect and ±100 for the full control effect.

SMILES | HPGD block | PNC assembly inh | Lamin A splicing | Luc counter | ALDH1A1 inh
CC(C)(C)c1cc(/C=C(\C#N)C(N)=S)cc(C(C)(C)C)c1O | ? | / | ? | -7% | 2.8µM*
CN1C(=O)/C(=C/C=C2\SCCN2C)SC1=S | -13% | 39 | -17% | -17% | ?
CCOC(=O)CSc1nc2ccccc2n1CC(=O)NC(C)(C)C | -4% | ? | -6% | -3% | -5%
CC(=O)Nc1c(O)nc(SCC(=O)Nc2cccc(C)c2)[nH]c1=O | -8% | ? | 7% | -4% | -7%
CCNC(=O)C/C(C)=N/NC(=O)C12CC3CC(CC(C3)C1)C2 | -13% | -7 | 10% | 0% | 4µM*
COc1ccc(-n2c(=S)[nH]c3cc(C(=O)NCCCN4CCCC4=O)ccc3c2=O)cc1OC | -6% | 2 | 3% | 2% | 2.5µM*
COC(=O)c1cc(=O)nc2sc3ccccc3n12 | -6% | 15 | 0% | -3% | ?
O=C(CSc1n[nH]c(-c2ccc(F)cc2)n1)NCc1ccccc1Cl | / | / | -8%[46 µM] | / | /
CN(C)c1ccc(SC#N)cc1 | / | / | / | / | 13µM*
O=C(O)c1cccc(OCCO)c1 | -14% | / | / | -5%[7.66 µM] | -6%[13.5 µM]
CCOC(=O)c1sc2nc(N3CCOCC3)c3c(c2c1N)CCC3 | ? | -96* | -5% | -1% | ?
CC1Cc2ccccc2N1C(=S)NC(=O)C1(C)CC1(Cl)Cl (stereo not given) | / | / | ? | 1% | 4%
CC(C)C(=O)OC1=CN(Cc2ccccc2)S(=O)(=O)c2ccccc21 | / | / | 22%[46 µM] | / | /
Cc1ccc(-n2c([O-])nc(-[n+]3ccccc3)c2C=O)cc1 | -15% | -7 | -5% | -8% | 8.9µM*
[O-]/[N+](=C/c1ccc(F)cc1)c1ccc(Cl)cc1 | -15% | -27 | -3% | -4% | 6.3µM*
CN(CCO)CCOCCOc1cccc2ccccc12 | / | / | 7%[46 µM] | 3% | 14µM*
FC(F)(F)c1cnc(Oc2ccc(-c3nnco3)cc2)c(Cl)c1 | 11µM* | -30 | ? | 12% | -3%
Cn1c(SCC(=O)N2CCCc3ccccc32)nnc1-c1ccco1 | / | -17 | -1% | / | 2%
CCCCCCCCCCCCCCCCOCC(CO)OC(C)=O (stereo not given) | -7% | / | / | 0% | -1%
CC(=O)Nc1cccc(NC(=O)c2ccc(Br)cc2)c1 | / | / | / | -1% | 3%
Fc1ccccc1NC(=S)NNc1ncc(C(F)(F)F)cc1Cl | -25% | -16 | -9% | -3% | 2.2µM*
O=C1C(CCCNC(=S)NCc2ccccc2)NC(=S)N1Cc1ccccc1 (stereo not given) | ? | 17 | -1% | -2% | 32µM*
O=C(C1CC(=O)N(C2CCCC2)C1)N1CCC(Cc2ccccc2)CC1 (stereo not given) | -3% | -106* | 9% | -4% | ?
O=C(CSc1nccn1Cc1ccc(F)cc1)Nc1ccc2c(c1)OCO2 | / | / | -8%[46 µM] | / | /
CCOc1ccccc1NC(=O)N1CCN(Cc2cc(=O)n3nc(-c4ccc(C)cc4)sc3n2)CC1 | / | / | 32%[46 µM] | / | /
SMILES | HPGD block | PNC assembly inh | Lamin A splicing | Luc counter | ALDH1A1 inh
CCCc1ccc(-c2c(C)sc(N)c2C#N)cc1 | -26% | -7 | -2% | 0% | 20µM*
CCN(C(=O)/C=C/c1ccc2c(c1)OCO2)c1ccccc1 | 28µM* | -84* | 1% | -5% | -15%
O=C(O)CN1C(=O)/C(=C/c2ccc(SCc3ccccc3)o2)SC1=S | / | / | ? | -3% | 3.5µM*
CCCc1c(OCC(O)COc2ccc3c(=O)cc(C(=O)O)oc3c2CCC)ccc(C(C)=O)c1O (stereo not given) | 18µM* | / | / | 3%[39.9 µM] | -11%
COC(=O)c1sccc1NC(=O)CC1C(=O)NCCN1C(=O)c1ccc(N(C)C)cc1 (stereo not given) | / | / | / | / | 10µM*
O=C(CSc1nnc(-c2ccc(O)cc2)n1Cc1ccco1)c1ccccc1 | -25% | 37 | -11% | -4% | ?
Cc1ccc(N2CCN(C(=O)c3ccccc3)CC2)c(C)c1 | 4% | 13 | 10% | -3% | 5%
CCN(Cc1ccc(OC)c(F)c1)C(=O)CCl | / | / | / | / | 0.35µM*
